# Several values for one entry are separate records, joined by “and”; a condition that tells them apart may be missing. Identical values can stand only once. Records with an inconclusive call do not appear. Activity calls are given as the source filed them. How the source made its calls, unless noted: active means hit-call score of the fitted dose curve at least 0.9, where 1 is the maximum; inconclusive means response in the unintended direction; inactive means score below 0.9.
# Assays:
# [1] = test system: TTR (gene 7276); experiment: CCTE_GLTED_hTTR_0.5uM: CCTE's human Transthyretin (hTTR) Inhibition Assay, with 0.5uM TTR, Great Lakes Toxicology and Ecology Division (GLTED) Lab (AID 2284320; active means hit-call score of the fitted dose curve at least 0.9, where 1 is the maximum; inactive means score below 0.9)
# Procedure, shortened: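 Cell-free displacement assay in which human TTR at 0.5 uM was incubated with test chemical for 2 h. Displacement of the ANSA probe was read by fluorescence at 380 nm excitation/475 nm emission. Loss of signal was fitted in the positive direction versus DMSO.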
# [2] = test system: SERPINA7 (gene 6906); experiment: CCTE_GLTED_hTBG: CCTE's human Thyroxine-binding Globulin (TBG) Inhibition Assay, Great Lakes Toxicology and Ecology Division (GLTED) Lab (AID 2284343);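 further: active chemicals lower fluorescence versus DMSO baseline by displacing probe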
# Procedure, shortened: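 Human TBG incubated 2 h with test chemical; displacement of ANSA probe read by fluorescence, 380 nm excitation/475 nm emission. Loss of signal relative to DMSO.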
# [3] = CCTE_Deisenroth_5AR_NBTE_donor: CCTE's 5alpha-reductase NanoBRET Target Engagement Assay […], Deisenroth Lab (AID 2284319; active means hit-call score of the fitted dose curve at least 0.9, where 1 is the maximum; inactive means score below 0.9); conditions: actives raise or lower the signal
# Procedure, shortened: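 HEK293T cells transiently expressing SRD5A2-NanoLuc, exposed 5 h to chemicals (8 points, 10 nM - 29.9 uM), with testosterone tracer for the final 2 h. Donor luminescence at 460 nm read after Nano-Glo substrate plus extracellular NanoLuc inhibitor; bidirectional fit versus DMSO.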
# [4] = CCTE_Deisenroth_5AR_NBTE_acceptor: CCTE's 5alpha-reductase NanoBRET Target Engagement Assay - Autofluorescence Screen, Deisenroth Lab (AID 2284321; active means hit-call score of the fitted dose curve at least 0.9, where 1 is the maximum; inactive means score below 0.9;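 further: compound fluorescence in the acceptor channel under 460 nm excitation flags autofluorescence artifacts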); conditions: actives raise or lower the signal
# Procedure, shortened: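 Autofluorescence counter-screen: chemicals at an assumed nominal 100 uM in DMSO were scanned in three independent runs with 460 nm excitation. Gain or loss of acceptor signal was fitted bidirectionally against DMSO.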
# [5] = test system: SRD5A2 (gene 6716); experiment: CCTE_Deisenroth_5AR_NBTE_ratio: CCTE's 5alpha-reductase NanoBRET Target Engagement Assay - Ratio, Deisenroth Lab (AID 2284322; active means hit-call score of the fitted dose curve at least 0.9, where 1 is the maximum; inactive means score below 0.9); conditions: actives raise or lower the signal
# Procedure, shortened: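 HEK293T transiently expressing SRD5A2-NanoLuc; cells exposed to chemical (8-point, 10 nM - 29.9 uM) for 5 h total, testosterone tracer added for final 2 h. NanoBRET acceptor/donor ratio (650/460 nm), bidirectional fit vs DMSO.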
# [6] = test system: Brachyury (BRA) Protein Expression, Deisenroth Lab, TBXT (gene 6862); experiment: CCTE_Deisenroth_DEVTOX-GLR_legacy_Bra: (Legacy) CCTE's DevTox GLR-Endo Assay Evaluation of Brachyury (BRA) Protein Expression, Deisenroth Lab (AID 2284329; active means hit-call score of the fitted dose curve at least 0.9, where 1 is the maximum; inactive means score below 0.9)
# Procedure, shortened: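 RUES2-GLR human pluripotent cells differentiated 48 h with two 24-h-interval chemical exposures (1 nM - 200 uM, 10 points); fixed, nuclear-stained, imaged. Bra+ cell percentage (intensity 5x BMAD above pluripotent control median) fitted relative to 0.2% DMSO.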
# [7] = CCTE_Deisenroth_DEVTOX-GLR_legacy_CellCount: (Legacy) Viability Assessment in CCTE's DevTox GLR-Endo Assay, Deisenroth Lab (AID 2284331; active means hit-call score of the fitted dose curve at least 0.9, where 1 is the maximum; inactive means score below 0.9); conditions: actives raise or lower the signal
# Procedure, shortened: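 Human pluripotent RUES2-GLR cells differentiated 48 h with two 24-h-interval exposures, 10-point 1 nM–200 uM series, 0.2% DMSO. Fixed nuclei counted by high-content imaging (5 fields/well); bidirectional fit vs DMSO, n≥4.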
# [8] = test system: SRY-box transcription factor 17 (SOX17) Protein Expression, Deisenroth Lab, SOX17 (gene 64321); experiment: CCTE_Deisenroth_DEVTOX-GLR_legacy_Sox17: (Legacy) CCTE's DevTox GLR-Endo Assay Evaluation of SRY-box transcription factor 17 (SOX17) Protein Expression, Deisenroth Lab (AID 2284341; active means hit-call score of the fitted dose curve at least 0.9, where 1 is the maximum; inactive means score below 0.9); conditions: actives raise or lower the signal
# Procedure, shortened: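 RUES2-GLR human pluripotent cells differentiated toward endoderm for 48 h, dosed twice at 24 h intervals (1 nM–200 uM, 10 points). Imaging gives % SOX17+ cells (intensity >5x BMAD above pluripotent control median); bidirectional fit versus 0.2% DMSO.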
# [9] = test system: IYD (gene 389434); experiment: CCTE_GLTED_hIYD: CCTE's human Iodotyrosine Deiodinase (xIYD) Inhibition Assay, Great Lakes Toxicology and Ecology Division (GLTED) Lab (AID 2284317);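 further: cell-free human IYD enzyme made in baculovirus insect cells; iodide freed from monoiodotyrosine measured by cerium arsenite color change at 420 nm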
# Procedure, shortened: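 hIYD: baculovirus-expressed human IYD deiodinated monoiodotyrosine for 3 h with test chemical; free iodide was measured by Sandell-Kolthoff absorbance at 420 nm and normalized to MNT and DMSO/NaOH controls.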
# [10] = IUF_NPC4_neurite_area_120hr: Leibniz Research Institute for Environmental Medicine (IUF) 120-hour Neuronal Morphology Assay for Neurite Area (NPC4) (AID 2284305)
# Procedure, shortened: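 Human fetal cortex-derived neural progenitor spheres (0.3 mm, GW 16-19) plated on poly-D-lysine/laminin in N2 differentiation medium and exposed from day 0 for 120 h across 7 concentrations plus solvent control. Neurite area is mean pixel area per TUBB3-positive neuron via skeletonization, analysed relative to DMSO.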
# [11] = IUF_NPC2-5_cytotoxicity_72hr: Cytotoxicity Assessment at 72 hours in the Leibniz Research Institute for Environmental Medicine (IUF) Neural Progenitor Cell Migration and Differentiation Assay for Cytotoxicity (NPC2-5) (AID 2284306);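 further: LDH release into supernatant measured by resorufin fluorescence marking membrane damage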
# Procedure, shortened: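 Human fetal (GW 16-19) neural progenitor spheres, 0.3 mm, plated on poly-D-lysine/laminin in N2 differentiation medium and exposed from day 0 to 7 concentrations plus solvent control (DMSO ≤0.1%). LDH-dependent resazurin-to-resorufin fluorescence in supernatant at 72 h.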
# [12] = IUF_NPC2-5_cytotoxicity_120hr: Cytotoxicity Assessment at 120 hours in the Leibniz Research Institute for Environmental Medicine (IUF) Neural Progenitor Cell Migration and Differentiation Assay (NPC2-5) (AID 2284307)
# Procedure, shortened: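 Human fetal (GW 16-19) neural progenitor spheres (0.3 mm) plated on poly-D-lysine/laminin in N2 differentiation medium, exposed 120 h with half-medium renewal at day 3; 7 concentrations plus solvent control, DMSO ≤0.1%. LDH release in supernatant read by resorufin fluorescence.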
# [13] = IUF_NPC2-5_cell_number_120hr: Cell Number Assessment at 120 hours in the Leibniz Research Institute for Environmental Medicine (IUF) Neural Progenitor Cell Migration and Differentiation Assay (NPC2-5) (AID 2284308; active means hit-call score of the fitted dose curve at least 0.9, where 1 is the maximum; inactive means score below 0.9;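 further: count of Hoechst-stained nuclei in migration zone around plated human neural progenitor spheres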)
# Procedure, shortened: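 Human fetal neural progenitor spheres (0.3 mm) plated on poly-D-lysine/laminin in N2 differentiation medium, exposed five days across 7 concentrations with half-medium refresh at day 3. Hoechst-positive nuclei counted in migration area at 120 h, relative to DMSO.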
# [14] = IUF_NPC2-5_viability_120hr: Viability Assessment at 120 hours in the Leibniz Research Institute for Environmental Medicine (IUF) Neural Progenitor Cell Migration and Differentiation Assay (NPC2-5) (AID 2284312; active means hit-call score of the fitted dose curve at least 0.9, where 1 is the maximum; inactive means score below 0.9)
# Procedure, shortened: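 Human fetal (GW 16-19) neural progenitor spheres of 0.3 mm were plated on poly-D-lysine/laminin in N2 differentiation medium and exposed from day 0 for 120 h, with half-medium refresh at day 3. Viability was read as alamar blue resazurin-to-resorufin fluorescence against DMSO.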
# [15] = CCTE_Mundy_HCI_iCellGluta_NOG_NeuriteLength: CCTE's Neurite Outgrowth Assay in iCellGluta cells for Neurite Length, Mundy Lab (AID 2284318)
# Procedure, shortened: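 Automated high-content imaging of betaIII-tubulin (Alexa Fluor-488) and Hoechst-stained cells gave neurite length, normalized to the DMSO baseline.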
# [16] = IUF_NPC1_cytotoxicity_72hr: Cytotoxicity Assessment at 72 hours in the Leibniz Research Institute for Environmental Medicine (IUF) Neural Progenitor Cell Proliferation Assay (NPC1) (AID 2284332);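 further: rising LDH signal means more cytotoxicity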
# Procedure, shortened: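 Human fetal neural progenitor spheres (0.3 mm) in EGF/FGF proliferation medium, 37C, exposed 72 h without renewal. LDH release in supernatant read by resorufin fluorescence; gain of signal scored relative to dynamic range.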
# [17] = CCTE_Mundy_HCI_iCellGluta_NOG_NeuronCount: CCTE's Neurite Outgrowth Assay in iCellGluta cells for Neuron Count, Mundy Lab (AID 2284340);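 further: cells fixed about 48 h after compound addition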
# Procedure, shortened: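 Neuron count read by automated high-content imaging of Hoechst 33342 and betaIII-tubulin/Alexa Fluor-488 labelling in human iPSC glutamatergic neurons. Activity fitted relative to DMSO.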
# [18] = CCTE_Mundy_HCI_iCellGluta_NOG_NeuriteCount: CCTE's Neurite Outgrowth Assay in iCellGluta cells for Neurite Count, Mundy Lab (AID 2284342);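 further: chemical exposure about 48 hours starting 2 hours after plating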
# [19] = TAMU_PeakParms_SingleDonor1434_Asystole: Texas A&M University (TAMU) 1.5-hr Human Induced Pluripotent Stem Cell (iPSC)-derived Cardiomyocytes Calcium (Ca+2) Flux Assay for Cardiotoxicity: Asystole (quiescence of beating) (AID 2284328)
# Procedure, shortened: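 Human iPSC-derived cardiomyocytes (donor 1434) were exposed to 0.2, 1, 10 and 100 uM compound in 0.5% DMSO for 90 min at 37C. Ca2+-dye fluorescence gave average peak frequency; POD is EC95, a 95% beat-rate drop versus DMSO.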
# [20] = IUF_NPC5_oligodendrocyte_differentiation_120hr: Leibniz Research Institute for Environmental Medicine (IUF) 120-hour Oligodendrocyte Differentiation Assay (NPC5) (AID 2284304);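 further: primary human fetal neural progenitor spheres plated to migrate and differentiate; share of O4-positive cells among Hoechst nuclei found by CNN image analysis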
# Procedure, shortened: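 Human fetal neural progenitor spheres (0.3 mm) plated on poly-D-lysine/laminin in N2 differentiation medium and exposed for 120 h at 7 concentrations, with half-medium renewal at day 3. O4-positive cells identified by CNN, expressed as percent of Hoechst nuclei.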
structure (smiles),measurement,setting,value
O=C(O)C(F)(F)C(F)(F)C(F)(F)C(F)(F)C(F)(F)C(F)(F)C(F)(F)C(F)F,AC50,[1],530 nM (active)
same,AC50,[2],73.1 µM (active)
O=C(c1ccc(OCCN2CCCCC2)cc1)c1c(-c2ccc(O)cc2)sc2cc(O)ccc12,AC50,[3],50 µM (active)
same,AC50,[4],50 µM (active)
same,AC50,[5],19.1 µM (active)
CCCCCCOc1ccc(O)cc1,AC50,[2],33.7 µM (active)
O=C(O)c1ccccc1O,outcome,[6],inactive
same,outcome,[7],inactive
same,outcome,[8],inactive
same,AC50,[2],50 µM (active)
CCCCCCCCCCCCN1CCOCC1,AC50,[9],51 µM (active)
same,outcome,[3],inactive
same,outcome,[4],inactive
same,outcome,[5],inactive
c1ccc2scnc2c1,outcome,[10],inactive
same,outcome,[11],inactive
same,outcome,[12],inactive
same,outcome,[13],inactive
same,outcome,[14],inactive
same,outcome,[15],inactive
same,outcome,[16],inactive
same,outcome,[17],inactive
same,outcome,[18],inactive
CC(=O)C1=C(C)[C@@H]2C[C@@]3(C1)[C@H](C)CC[C@H]3C2(C)C,outcome,[3],inactive
same,outcome,[4],inactive
same,outcome,[5],inactive
CCCO[Si](OCCC)(OCCC)OCCC,outcome,[3],inactive
same,outcome,[4],inactive
same,outcome,[5],inactive
CCCCCCCCOC(=O)c1ccc(O)cc1,AC50,[9],39.6 µM (active)
same,AC50,[2],7.24 µM (active)
CCCCC(CC)COC(=O)COc1ccc(Cl)cc1C (stereo not given),outcome,[10],inactive
same,outcome,[11],inactive
same,outcome,[12],inactive
same,outcome,[13],inactive
same,outcome,[14],inactive
same,AC50,[15],33.4 µM (active)
same,outcome,[16],inactive
same,AC50,[17],39 µM (active)
same,AC50,[18],32.2 µM (active)
O=C(O)C(F)(F)OC(F)(F)C(F)(F)OC(F)(F)C(F)(F)C(F)(F)C(F)(F)F,AC50,[1],712 nM (active)
CC(C)Cc1ccc(C(C)C(=O)O)cc1 (stereo not given),outcome,[10],inactive
same,outcome,[11],inactive
same,outcome,[12],inactive
same,outcome,[13],inactive
same,outcome,[14],inactive
same,AC50,[15],15 µM (active)
same,outcome,[7],inactive
same,outcome,[16],inactive
same,outcome,[17],inactive
same,outcome,[18],inactive
O=c1cc(-c2ccc(O)cc2)oc2cc(O)cc(O)c12,AC50,[2],38.2 µM (active)
CNC(=C[N+](=O)[O-])NCCSCc1ccc(CN(C)C)o1,outcome,[19],inactive
CC/C(=C(\c1ccccc1)c1ccc(OCCN(C)C)cc1)c1ccccc1,AC50,[9],55.8 µM (active) and 31.5 µM (active)
same,AC50,[3],67.4 µM (active)
same,AC50,[4],64 µM (active)
same,AC50,[5],76.6 µM (active)
same,outcome,[19],inactive
O=C1OC2(c3ccc(O)cc3Oc3cc(O)ccc32)c2ccccc21,outcome,[9],inactive
same,AC50,[3],3.88 µM (active)
same,outcome,[4],inactive
same,AC50,[5],10.3 µM (active)
CCCCCCCCCCCCOCCOS(=O)(=O)O,AC50,[9],76.7 µM (active)
same,AC50,[3],79 µM (active)
same,AC50,[4],78.4 µM (active)
same,AC50,[5],79.1 µM (active)
same,AC50,[2],50 µM (active)
O=S(=O)(O)c1cc(S(=O)(=O)O)c2c(N=Nc3ccccc3)c(O)ccc2c1,outcome,[3],inactive
same,outcome,[4],inactive
same,AC50,[5],10.9 µM (active)
same,AC50,[2],33.9 µM (active)
O=S(=O)(O)C(F)(F)C(F)(F)OC(F)(F)C(F)(F)F,AC50,[1],2140 nM (active)
N#CCCNCCC#N,outcome,[15],inactive
same,outcome,[19],inactive
same,outcome,[17],inactive
same,outcome,[18],inactive
N[C@@H](CCC(=O)O)C(=O)O,outcome,[20],inactive
same,outcome,[10],inactive
same,outcome,[12],inactive
same,outcome,[13],inactive
same,outcome,[14],inactive
same,outcome,[15],inactive
same,outcome,[16],inactive
same,outcome,[17],inactive
same,outcome,[18],inactive

# — PubChem BioAssay (EPA / NIEHS)
